# Source: PubChem BioAssay
# The list is not random: actives were taken first. Their share in the collection is about 3.1%.
# IkB sig inh: IkB Signaling. ABC-DLBCL IkBa-CBG/CBR dual luciferase ratio, 4 h; response scale: scaled: untreated 0%, proteasome inhibitor 100%. Potency, µM (doses to about 57.1 µM), for the others: at the top dose IkBa stabilization activation. AID 445, 2006. 0.04% of 110,000 active; active = well fitted curve in the direction sought with a large enough effect in the signal ratio, not every such curve was filed as active; inconclusive = small, poorly fitted or top-dose-only effect, or a change in a side signal; the % refers to the signal ratio;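 note: the direction sought is a rising ratio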
#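 In this assay, an IκBα–CBG68 fusion accumulates when IKK-driven degradation is blocked; native CBR normalizes for cell number. OCI-Ly3 cells were treated 4 h with compound and doxycycline, then green and red light read after Chroma-Glo addition.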
# TSHR agonist: qHTS Assay for Agonists of the Thyroid Stimulating Hormone Receptor; Thyrotropin receptor (Homo sapiens), P16473; 0.48% of 73,000 active; HEK293-CNG-TSHR cells (CNG channel as cAMP sensor), membrane potential dye, cAMP; AID 926, 2007; Potency, µM (doses to about 57.1 µM), without a hit: at the top dose activation, most hits filed as activators; active = well fitted activation curve with a large enough effect in the main read-out, with a control signal flat, not every such curve was filed as active; inconclusive = small, poorly fitted or top-dose-only effect, or a change in a side signal; inactive = no such curve, though single readings can be large or run the other way; % of control where 0% means no effect;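 note: the control signal comes from parental cells without the receptor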
#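 HEK 293 cells stably expressing TSHR and a cAMP-gated CNG channel; parental CNG-only cells as counterscreen. Cells preloaded 60 min with membrane potential dye plus 100 uM RO 20-1724, then compound 30 min; fluorescence read at 590 nm.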
# p53ts 32C tox: qHTS Screen for Compounds that Selectively Target Cancer Cells with p53 Mutations: Cytotoxicity of p53ts Cells at the Permissive Temperature; H1299-p53A138V at 32C, ATP luminescence viability, 24 h; Potency, µM (series often up to 46.1 µM), for the others: at the highest dose activity change, negative = cytotoxicity, most hits filed as cytotoxic; 0.93% of 130,000 active; AID 924, 2007;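 note: 0% = DMSO and -100% = full killing by reference compound; nearly all actives have a fitted effect of over 55% in size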
#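 H1299-p53 A138V cells (temperature-sensitive p53) exposed 24 h to up to 46 uM compound at 32C, where p53 is wild-type in conformation. Viability read as ATP luminescence and normalised to DMSO and 100 uM tamoxifen. AC50 fitted with the Hill equation.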
# HEK293 cAMP ctrl: qHTS Assay for Agonists of the Thyroid Stimulating Hormone Receptor: Activators of Intracellular cAMP Concentrations in Parental HEK 293; parental HEK293 CNG cAMP sensor, membrane potential fluorescence; Potency, µM (highest dose often 57.1 µM), inactives show at the top dose activation, actives largely listed as activators; 2.5% of 73,000 active; AID 938, 2007; note: % of control where 0% means no effect; nearly all actives have a fitted effect of over 55% in size
#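 Counterscreen for endogenous-receptor signalling: CNG-channel HEK 293 cells report cAMP rise by membrane depolarization. After 60 min dye equilibration with 100 uM RO 20-1724, compounds incubated 30 min before bottom-read fluorescence at 590 nm.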
# p53ts 39C kill: qHTS Screen for Compounds that Selectively Target Cancer Cells with p53 Mutations: Cytotoxicity of p53ts Cells at the Nonpermissive Temperature. AID 902, 2007. 1.5% of 130,000 active. H1299-p53A138V viability at 39C, ATP luminescence, 24 h. Potency, µM (top dose mostly 46.1 µM), without a hit: at the top dose activity change, negative = cell killing, actives largely listed as cytotoxic; note: % is set by controls: 0 for no effect and ±100 for the full control effect; nearly all actives have a fitted effect of over 55% in size
# Imprint erasure: qHTS Assay for Compounds that Induce Erasure of Genomic Imprints; mouse ES Peg3-LacZ reporter, beta-gal luminescence, 40 h; Potency, µM (top dose mostly 60.7 µM), without a hit: at the highest dose activity change, positive = activation, most hits filed as activators; 0.02% of 110,000 active
#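 Gelatin-coated wells received 300 freshly trypsinized female ES cells with a Peg3LacZ-Neo reporter on the maternal allele, then incubated 40 hours at 37C. BetaGlo was added for 5 minutes at room temperature before a single luminescence read.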
# * marks the source's active call; other numbers are inactive results; ? = inconclusive; / = not tested or not shown; [ ] = remark or other dose. Unless noted, calls come from the whole dose curve; as a rule, active = well fitted curve in the direction sought with a large enough effect; inconclusive = small, poorly fitted or top-dose-only effect, or another doubt; inactive = no such curve, though single readings can be large; an effect the other way counts as inactive or inconclusive. Potency is the fitted concentration of half-maximal effect.
SMILES,IkB sig inh,TSHR agonist,p53ts 32C tox,HEK293 cAMP ctrl,p53ts 39C kill,Imprint erasure
CC(C)OCCCNC(=O)CSc1c2c(nc3ccc(Cl)cc13)CCCC2,?,/,13µM*,/,?,-4%[10.9 µM]
c1ccc(-c2noc(-c3ccncc3)n2)nc1,1%,-4%[11.4 µM],?,2%[11.4 µM],?,-92%
COc1ccc(C)cc1S(=O)(=O)Nc1cccc(-c2ccc(N3CCC(C)CC3)nn2)c1,?,/,-12%,/,?,-6%[10.9 µM]
Cc1c(Cl)c(S(N)(=O)=O)cc(S(N)(=O)=O)c1NC(=O)c1ccc(Cl)cc1,1%[11.4 µM],3%[11.4 µM],1%[9.22 µM],6%[11.4 µM],-10%[9.22 µM],-6%[10.9 µM]
O=C(N[C@@H](Cc1ccccc1)C(=O)CCl)OCc1ccccc1,?,18%,4µM*,9%,3.2µM*,-30%
COc1ccccc1Nc1nn2c(=O)c3ccc(C(=O)NCCc4ccccc4)cc3nc2s1,?,/,3.2µM*,/,3.2µM*,-34%[10.9 µM]
COc1ccc2[nH]cc(CCNc3ccnc(-c4ccccc4C(F)(F)F)n3)c2c1,3%[11.4 µM],-3%,-7%,-21%,-11%,-9%
CN(C)S(=O)(=O)c1ccc(Nc2ccc(O)c3c2C(=O)c2c([N+](=O)[O-])ccc(O)c2C3=O)cc1,4%[11.4 µM],?,-4%[9.22 µM],-46%[11.4 µM],-3%[9.22 µM],?
Cc1nc2cc(NC(=O)N3c4ccccc4CC3C)ccc2o1 (stereo not drawn),2%,1%,10µM*,-1%,10µM*,-40%
Cc1ccc(NC(=O)CCC(=O)N2CCSc3ccccc32)cc1Cl,-1%,/,-6%,/,-5%,-15%[10.9 µM]
Cc1ccccc1Nc1c(-c2ccc(N3CCOCC3)cc2)nc2ncccn12,2%,/,13µM*,/,4µM*,-9%[10.9 µM]
COc1ccccc1Nc1nn2c(=O)c3ccc(C(=O)NC(C)c4ccccc4)cc3nc2s1 (stereo not drawn),-2%,/,3%,/,12%,-5%[10.9 µM]
CC1CN(C(=O)c2cccs2)CCN1C(=O)c1cccs1 (stereo not drawn),0%,?,16%,32µM*,12%,-13%
Nc1ncnc2c1ncn2[C@@H]1O[C@@H](C(=O)NC2CC2)[C@H](O)[C@@H]1O,?,?,-9%,0.25µM*,8%,/
O=C(CCn1c(=O)c2cccn2c2ccc(F)cc21)NCCc1ccc(Cl)cc1,?,/,6%,/,-19%,18%[10.9 µM]
O=C(NCC(c1ccc(F)cc1)N1CCOCC1)c1ccc(Br)o1 (stereo not drawn),0%,?,2%,25µM*,-17%,1%
Cc1ccnc(NC(c2ccccc2F)c2ccc3cccnc3c2O)c1 (stereo not drawn),?,/,-12%,/,?,-10%[10.9 µM]
COc1ccccc1CNc1nc(-c2ccccc2CN(C)C)nc2ccccc12,-3%[11.4 µM],?,-8%,?,16µM*,-19%
CN(C)c1ccc(/C=N/n2ncc3ccccc32)cc1,?,7%[11.4 µM],13µM*,-5%,16µM*,-69%
O=C1c2ccccc2C(=O)N1CCCSc1nc2ccccc2o1,?,?,-2%,4µM*,-4%,-12%
CC1CCN(c2ccc(-c3cccc(NS(=O)(=O)c4cccs4)c3)nn2)CC1,?,/,10µM*,/,3.2µM*,-14%[10.9 µM]
C=CCN1C(=O)C2C(C(=O)NCc3ccccc3)C3(C)C=CC2(O3)C1C(=O)NC(C)(C)C (stereo not drawn),-1%,?,10%,?,-1%,10µM*
COc1ccc(NC(=O)Cn2c(=O)n(C(C)C)c(=O)c3oc4ccccc4c32)cc1Cl,?,/,4%,/,7%,-16%[10.9 µM]
CC(C)COc1ccc(Nc2ncnc3ccc(Br)cc23)cc1,4%,/,-1%,/,-28%,-12%[10.9 µM]
COCCNc1nc2c(c(=O)n(C)c(=O)n2C)n1Cc1c(F)cccc1Cl,?,/,-1%,/,-12%,-17%[10.9 µM]
